“And” between values parts separate entries of the source, which are not always exact repeats. Identical values can stand only once. The whole screen tested about 430,000 compounds, of which about 2,600 (0.6%) were called active. No stated cut-off is given here; in the data, active means inhibition mostly above about 37% (no sharp cut-off); inactive means mostly below about 20%. What follows is part of a selection rich in actives, with near analogues and random picks from the rest.
System: PriA–SSB C-terminal tail interaction (Klebsiella pneumoniae)
Assay: blocks PriA binding to SSB C-terminal tail, primary screen, biochemical, AlphaScreen (AID 1272365);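 further: plate controls were negative control peptide for no effect and reference peptide for full effect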
Details: AlphaScreen SSBct-PriA binding, biotinylated peptide; at 33 µM, stronger effect = higher value

| SMILES | inhibition |
| --- | --- |
| COc1ncc(Br)c2ncccc12 | -7% (inactive) |
| O=C(NCC(O)(c1ccccc1)C(F)(F)F)C(=O)Nc1ccccc1 (stereo unspecified) | -3% (inactive) |
| Cc1cccc(-n2cnc(C(=O)Nc3cccnc3)c2)n1 | -12.9% (inactive) |
| CC(=O)[C@@H](C(=O)N(C)C)n1cnc2c(cnn2-c2cccc(Cl)c2)c1=O | -12% (inactive) |
| O=C(NCCn1ccnc1-c1ncccn1)NCc1cccs1 | 71% (active) |
| O=S(=O)(Cc1ccccc1)N1CCN(c2cc(-n3cccc3)ncn2)CC1 | 6% (inactive) |
| Cc1ccc2cc(CCNC(=O)c3c(-c4ccccc4Cl)noc3C)c(=O)[nH]c2c1 | 4.89% (inactive) |
| O=C(c1ccccn1)N1CC(N2C(=O)CCC2=O)C1 | -11% (inactive) |
| COc1ccccc1CCNC(=O)C(=O)NC[C@@H](c1ccco1)N1CCc2ccccc21 | 8% (inactive) |
| COc1cccc(NC(=O)c2nn(-c3ccc(OC)cc3OC)c(=O)c3ccccc23)c1 | -7.71% (inactive) |
| COc1cc(OC)c2ccc(=O)oc2c1C(CCN1CCN(c2ccccc2)CC1)c1ccc2c(c1)OCO2 (stereo unspecified) | 41.6% (active) |
| Cc1oc2ccc(OCc3ccccc3)cc2c1C(=O)NCc1ccco1 | -4% (inactive) |
| O=[N+]([O-])c1ccc(C=NN2CCN(c3ccc(Cl)cc3)CC2)cc1 | -20.9% (inactive) |
| Cn1ccc(C(=O)Nc2ccc(F)cc2)n1 | 8% (inactive) |
| O=C(Oc1cccc(Oc2ccccc2)c1)N1CCCCC1 | -33% (inactive) |
| FC(F)Sc1ccc(-c2csc(Nc3ccccc3)n2)cc1 | -4% (inactive) |
| Cc1cc(NC(=O)CSc2nnc(-c3ccc(Cl)s3)o2)no1 | 43.9% (active) and 1% (inactive) |
| OC(COc1ccc2c(c1)CCC2)CN1CCN(c2cccc(Cl)c2)CC1 (stereo unspecified) | -11% (inactive) |
| Clc1ccc(CN2CCCCCC2)cc1Cl | -4.06% (inactive) |
| S=c1[nH]nc(COc2ccccc2)o1 | -8% (inactive) |
| CC(NC(=O)c1ccco1)C(=O)Nc1nc(-c2ccccn2)cs1 (stereo unspecified) | 74.4% (active) |
| O=C(CSc1ncc(-c2cccc(Br)c2)o1)NCc1ccc2c(c1)OCO2 | -4% (inactive) |
| O=C1CCCC(=O)N1CCS(=O)(=O)N1CCC(c2nnc(-c3ccco3)s2)CC1 | -4% (inactive) |
| O=C(CN1C(=O)COc2ccc(Cl)cc21)Nc1ccc(N2CCOCC2)cc1 | -6.86% (inactive) |
| O=C(NCC#CCOc1ccc2c(c1)OCO2)Nc1ccccc1C(F)(F)F | -21% (inactive) |
| CC(C)C1Nc2ccccc2C(=O)N1CC(=O)Nc1nc(-c2ccccn2)cs1 (stereo unspecified) | 94.5% (active) |

| SMILES | inhibition |
| --- | --- |
| CC(=O)Nc1ccc(S(=O)(=O)N2CCN(S(=O)(=O)c3ccc(C)cc3)CC2)cc1 | -19% (inactive) |
| NC(=O)c1ccccc1OCC#CCNS(=O)(=O)Cc1ccc(Cl)cc1 | -1% (inactive) |
| Cc1cc(OCC(=O)NCCc2ccccc2)ccc1C(C)C | -16% (inactive) and -56% (inactive) |
| COC(=O)c1ccc2c(=O)n(CCCC(=O)NCc3cccs3)c(=S)[nH]c2c1 | -3% (inactive) |
| CC1CCN(c2ccc(C(=O)Nc3nnc(C4CC4)s3)cc2[N+](=O)[O-])CC1 | -10.1% (inactive) |
| O=C(Cc1ccc(F)cc1)NCCn1nc(C(F)(F)F)c2c1CCCC2 | 10% (inactive) |
| CCOC(=O)c1ccc(NC(=O)c2cc(=O)[nH]cn2)cc1 | -18% (inactive) |
| CC(C)c1ccc(/C=C2\CC/C(=C\C=NN(C)C)C2=O)cc1 | 5.12% (inactive) |
| O=C1c2ccccc2C(=O)c2c1cccc2N1CCN(Cc2ccccc2)CC1 | 50.5% (inactive) |
| CC1CN(S(=O)(=O)c2ccc(C(=O)N(CCN(C)C)c3nc4cc5c(cc4s3)OCCO5)cc2)CC(C)O1 (stereo unspecified) | 15% (inactive) |
| Cc1csc(OCC(=O)Nc2ccc(C)c(C)c2)n1 | -9.32% (inactive) |
| CCCCN(C1CCS(=O)(=O)C1)S(C)(=O)=O (stereo unspecified) | 10% (inactive) |
| C=C1Cn2c(nnc2-c2ccc(Br)cc2)S1 | 97% (active) |
| COc1cccc(C(=O)N2CC(c3nc(-c4ccccn4)no3)C2)c1 | -10% (inactive) |
| Cc1cccc(N2CCN(C(=O)CCc3csc4nc(-c5ccccc5)cn34)CC2)c1 | -16% (inactive) |
| CC(C)CCN1C(=O)C(C)(C)COc2cc(NC(=O)CN3C(=O)c4ccccc4C3=O)ccc21 | -6% (inactive) |
| O=C(CSc1ncc(-c2ccccc2)n1-c1ccc(F)cc1)N1CCCC1 | 43% (active) |
| CCN(CC)c1ccc(C=NNS(=O)(=O)c2cccc([N+](=O)[O-])c2)cc1 | 46.5% (active) |
| Cn1c(-c2ccc(F)cc2)cnc1SCC(=O)NNC(=O)Cc1ccccc1 | -3.92% (inactive) |
| O=C(Nc1cc2ccccc2cc1NC(=O)c1ccc(N2C(=O)CCC2=O)cc1)c1ccc(N2C(=O)CCC2=O)cc1 | 0% (inactive) |
| COC(=O)c1sccc1S(=O)(=O)NCc1ccc(C(=O)c2ccco2)s1 | -24% (inactive) |
| O=C(NCCc1ccoc1)C(=O)Nc1ccc(F)cc1F | 8% (inactive) |
| N#Cc1nc(-c2ccco2)oc1N1CCN(C(=O)c2ccccc2F)CC1 | 9% (inactive) |
| Cc1ccc(NC(=O)C(=O)NC[C@](C)(O)c2cccs2)cc1C | -4% (inactive) |
| Oc1ccc(CN2CCCCCC2)c2cccnc12 | 124% (active) |
| Cn1cc(NC(=O)N2CCc3ccccc3C2)c2ccccc21 | -3% (inactive) |

| SMILES | inhibition |
| --- | --- |
| Cc1ccc2c(CC(=O)NCc3ccccc3Cl)cc(=O)oc2c1 | -3% (inactive) |
| COc1ccc(NC(=O)CCSc2ccc(C)cc2)c([N+](=O)[O-])c1 | 62% (active) |
| C=CCNC(=S)NN=C(C)c1cc(OC)c(OC)c(OC)c1 | -5.43% (inactive) |
| CS(=O)(=O)c1ccc(-c2ccc(NS(=O)(=O)c3ccc4c(c3)CCCC4)cc2)nn1 | -11% (inactive) |
| CCc1ccccc1NC(=O)NCCOc1ccc2nnc(-c3cccc(F)c3)n2n1 | -4% (inactive) |
| O=C(CN1C(=O)C2C3C=CC(C3)C2C1=O)Nc1nc(-c2ccccn2)cs1 (stereo unspecified) | 84.8% (active) |
| COCCN(Cc1ccncc1)C(=O)c1ccco1 | -8% (inactive) |
| O=C(c1cc2ccccc2o1)N1CCN(C(=O)C2CC2c2ccccc2)CC1 (stereo unspecified) | 2% (inactive) |
| O=C(c1ccc(Br)o1)N1CCC(CSc2ccccn2)CC1 | 7% (inactive) |
| COc1cccc2c1C(=O)c1c(O)c3c(c(O)c1C2=O)CC(O)(C(C)=NNC(=O)c1ccc(Cl)c(Cl)c1)CC3OC1CC(N)C(O)C(C)O1 (stereo unspecified) | 57.5% (active) |
| CCOC(=O)CNC(=O)CSc1ccc2nnc(-c3cccnc3)n2n1 | 2.63% (inactive) |
| NC(=O)c1ccccc1NC(=O)c1cccn(Cc2cccc(F)c2)c1=O | 4% (inactive) |
| CSc1ccc(NC(=O)c2ccccc2F)nn1 | 2% (inactive) |
| CCOC(=O)c1ccccc1NC(=O)Cn1cnc2c(cnn2-c2ccc(C)cc2C)c1=O | 20% (inactive) |
| Cc1ccc(Nc2nc(-c3ccccn3)cs2)cc1C | 108% (active) |
| O=C(Cc1csc(NC(=O)c2ccccc2)n1)NCc1ccccn1 | 0% (inactive) |
| CC(=O)c1c(C)n(-c2ccc(N(C)C)cc2)c2ccc(OCC(N)=O)cc12 | -18.2% (inactive) |
| COc1cc(OC)cc(-c2noc(-c3cc(-c4cc(C)ccc4C)n[nH]3)n2)c1 | -13% (inactive) |
| CCN(c1ccc(NC(=O)COC(=O)CCc2nc3ccccc3n2-c2ccccc2)cc1)C(C)C | 55.2% (active) |
| Cc1onc(-c2ccccc2Cl)c1C(=O)NCCn1ccc2ccccc21 | 5% (inactive) and 69.4% (active) |
| COC(=O)c1ccc(C=NN2C(C)CCCC2C)cc1 (stereo unspecified) | 14.5% (inactive) |
| Cc1cc(=O)n(CC(=O)Nc2ccc(C(F)(F)F)cc2)c(-c2ccncc2)n1 | -28% (inactive) |
| Cc1cc(N2CCC(NC(=O)c3ccc4ncsc4c3)CC2)n[nH]1 | -7% (inactive) |
| O=C(c1ccc(S(=O)(=O)NCc2cccnc2)o1)N1CCC(Cc2ccccc2)CC1 | 5% (inactive) |

From PubChem BioAssay AID1272365 (Small Molecule Screening Facility, UW Madison, 2018)
